Source: PubChem (The Scripps Research Institute Molecular Screening Center)
An excerpt weighted towards active compounds, which were near 3.4% of everything screened.
MITF primary: blocks human microphthalmia-associated transcription factor. O75030. AlphaScreen MITF homodimerization, bead proximity signal. inhibition, % at 2.6 µM. 650,000 compounds, 0.91% hits. AID 1259374; in the data active = inhibition above about 50%
FBW7 activator: human FBW7 E3 ligase activation, primary screen; 650,000 compounds, 0.13% hits; AlphaScreen FBW7–phospho-cyclin E peptide binding, activator screen; normalized activity (activation), % at 26.1 µM; AID 1259310; Q969H0; in the data active = normalized activity above about 1.9%;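 note: purified mutant Fbw7 with reduced substrate affinity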
GPR151 activ: activators of human GPR151 | PathHunter beta-arrestin GPR151 cells, luminescence | activation, % at 11.2 µM | 650,000 compounds, 1% hits | Q8TDV0; in the data active = activation above about 4.9%
Target sequence (Q8TDV0 whole entry, looked up): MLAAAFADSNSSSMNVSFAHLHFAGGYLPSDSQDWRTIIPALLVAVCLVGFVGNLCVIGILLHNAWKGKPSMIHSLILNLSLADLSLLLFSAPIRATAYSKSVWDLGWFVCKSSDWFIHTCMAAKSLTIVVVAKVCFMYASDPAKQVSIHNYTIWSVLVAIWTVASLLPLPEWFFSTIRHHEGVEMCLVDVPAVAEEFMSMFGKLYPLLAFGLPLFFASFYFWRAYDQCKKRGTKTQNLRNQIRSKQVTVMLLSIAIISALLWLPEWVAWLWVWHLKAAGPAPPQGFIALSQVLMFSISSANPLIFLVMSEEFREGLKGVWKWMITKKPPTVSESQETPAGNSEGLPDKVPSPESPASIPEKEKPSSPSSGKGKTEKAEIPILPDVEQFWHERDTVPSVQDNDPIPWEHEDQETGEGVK
TEAD-YAP inh: TEAD-YAP interaction inhibition; inhibition, % at 9.12 µM; 640,000 compounds, 1.4% hits; AID 1259422; HEK-TIYL cells, TEAD-Gal4/YAP UAS-luciferase luminescence; in the data active = inhibition above about 32%
MITF confirm: human MITF inhibition, confirmation; shares compounds with MITF primary; AlphaScreen MITF homodimerization, biotin/His-MITF beads; inhibition, % at 2.6 µM; 4,700 compounds, 16% hits; AID 1259372;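 active = inhibition above a cutoff derived from the DMSO control wells, cut at about 28% in these data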;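 note: inhibitors lower the bead chemiluminescence by keeping MITF from dimerizing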
AlphaScreen DR: AlphaScreen optical interference, dose response counter-screen; shares compounds with MITF primary; AlphaScreen optical interference counterscreen, cell-free; IC50, µM; 480 compounds, 6% hits; AID 1259373; call rule not given here
AlphaScreen intf2: counter-screen: compounds optically interfering with AlphaScreen | LysRS AlphaScreen counterscreen, signal interference, triplicate | inhibition, % at 2.6 µM | 4,700 compounds, 7.6% hits | shares compounds with MITF primary;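 active = inhibition above a cutoff derived from the DMSO control wells, cut at about 30% in these data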
Numbers stand for hits; . = inactive; / = not tested or not shown; ! = not confirmed by another sample.

SMILES	MITF primary	FBW7 activator	GPR151 activ	TEAD-YAP inh	MITF confirm	AlphaScreen intf2	others
CCS(=O)(=O)N1CCN(CC(=O)NC2CCCCC2)CC1	54.5	.	.	.	.	.
CCOC(=O)C1CCCn2c1nc1c(c2=O)CCCC1 (stereo unspecified)	.	.	.	.	/	/
CCCCCOc1ccc(/C=c2\sc3nc(-c4ccncc4)nn3c2=O)cc1OC	.	.	.	.	/	/
CCOCCCNC(=O)Cn1nc2c3ccccc3nc(CC)n2c1=O	.	.	.	.	/	/
COc1ccc(OCCOCCN2CCN(C)CC2)cc1	.	.	.	.	/	/
CCS(=O)(=O)N1CCN(Cc2cccc(C)c2)CC1	.	.	.	.	/	/
COc1ccc(S(=O)(=O)N2CCCCC2C(=O)O)cc1OC (stereo unspecified)	.	.	.	.	/	/
CC1(C)CC(=O)C=C(Nc2sc3c(c2C(N)=O)CCCC3)C1	81	.	.	.	.	33
OCC1CCN(C2CCCN(Cc3cccc(Cl)c3)C2)CC1 (stereo unspecified)	.	.	.	.	/	/
CCN1CCN(Cc2coc3ccccc3c2=O)CC1	82	.	.	.	42	.	AlphaScreen DR=.
CCN(CC)CCCNC(=O)c1cc([N+](=O)[O-])ccc1Cl	.	.	.	.	/	/
CS(=O)(=O)N1CCN(Cc2cccnc2)CC1	67	.	.	.	.	.
CCN1CCN(CCOc2cc(C)ccc2C(C)C)CC1	52.4	.	.	.	.	.
Cc1c(NC(=O)CCN2C(=O)C3C4CCC(C4)C3C2=O)ccc(Br)c1Cl (stereo unspecified)	68	.	.	.	.	.
O=C(CC1C(=O)NCCN1C/C=C/c1ccccc1)NCCCc1cccnc1 (stereo unspecified)	64	.	.	.	.	.
Cc1cc(N(C)C)nc(N2CCC(C(=O)NCc3cccs3)CC2)n1	.	.	.	.	/	/
CC(C)c1ccc(OCCOCCN2CCN(C)CC2)cc1	59	.	.	.	.	31
O=C(CC1S/C(=N/N=C2\CSC(=O)N2)NC1=O)Nc1ccccc1 (stereo unspecified)	64.9	.	.	.	65.8	100.3
CC1CCC(N2CCN(Cc3cccc(Cl)c3)CC2)CC1 (stereo unspecified)	64	.	.	.	.	.
CN1CCN(Cc2nc(-c3ccc(F)cc3)cs2)CC1CCO (stereo unspecified)	.	.	.	.	/	/
Cc1ccc(S(=O)(=O)Nc2cc3c4c(n(S(=O)(=O)c5ccc(C)cc5)c3c3ccccc23)CCCC4)cc1	.	.	.	.	/	/
O=C(CN1CCCCC1)Nc1c2c(nc3ccccc13)CCC2	53	.	.	.	.	.
COc1ccccc1CN1CCN(C(=O)c2cccs2)CC1	.	.	.	.	/	/
C=CC[C@@H]1/C=C(\C)C[C@H](C)C[C@H](OC)[C@H]2O[C@@](O)(C(=O)C(=O)N3CCCC[C@H]3C(=O)O[C@H](/C(C)=C/[C@@H]3CC[C@@H](O)[C@H](OC)C3)[C@H](C)[C@@H](O)CC1=O)[C@H](C)C[C@@H]2OC	111!	.	.	.	122	100
FC(F)(F)c1ccc(Cn2cnc3c(NC4CCN(Cc5ccccc5)CC4)nc(N4CCN(c5ccccn5)CC4)nc32)cc1	.	.	.	.	/	/
SMILES	MITF primary	FBW7 activator	GPR151 activ	TEAD-YAP inh	MITF confirm	AlphaScreen intf2	others
CCCCCOC(=O)C1=C(C)NC2=C(C(=O)CC(C)(C)C2)C1c1ccccc1I (stereo unspecified)	60.6	.	.	.	.	.
O=C(CC1OC(=O)C(Br)=C1Br)CC1OC(=O)C(Br)=C1Br (stereo unspecified)	74	.	.	.	.	.
Cc1cccc(C)c1OCCOCCNCCN	55	.	.	.	.	.
CCS(=O)(=O)N1CCN(Cc2cccnc2)CC1	78	.	.	.	.	.
Cc1ccc(OCCOCCN2CCN(C)CC2)cc1	60	.	.	.	.	.
O=C(CSc1ccc(-c2cccnc2)nn1)NCc1ccccc1	51	.	.	.	.	.
O=C(c1cccnc1)N1CCN(Cc2cccc(Oc3ccccc3)c2)CC1	70	.	.	.	.	.
O=C(N/N=C\c1cccc([N+](=O)[O-])c1)c1n[nH]c([N+](=O)[O-])n1	.	.	.	.	/	/
COc1ccc(CCNc2nc(Nc3ccccn3)nc3c2ncn3-c2ccccc2)cc1	.	.	.	.	/	/
C/C(=N\O)c1cc2cc(Cl)ccc2oc1=O	.	.	.	.	/	/
CCOC(=O)c1ccccc1NC(=O)c1cccc(Br)c1	.	.	.	.	/	/
Fc1ccc(OCCCn2cncn2)cc1	71	.	.	.	.	.
N/C(=N\OC(=O)c1ccccc1Cl)c1cccc(Br)c1	.	.	.	.	/	/
CC1CCN(C2CCN(Cc3cccc(Cl)c3)CC2)CC1	57	.	.	.	.	.
Cc1ccc(S(=O)(=O)N2CCn3cccc3C2c2ccc(F)cc2)cc1 (stereo unspecified)	.	.	.	.	/	/
CN1CCC(NCc2ccc(F)cc2)CC1	57	.	.	.	.	.
COC(=O)C1=CN(CCc2ccccc2)C=C(C(=O)OC)C1c1ccc(Cl)cc1	.	.	.	.	/	/
O=[N+]([O-])c1ccc(CSc2nnc(Cc3ccccc3)o2)cc1	.	.	.	.	/	/
Cc1ccc(NC(=O)CN2CCC(C(=O)NCc3cccs3)CC2)cc1	114	.	.	.	.	.
CCOc1ccccc1-c1noc(C)n1	.	.	.	.	/	/
CCOC(=O)N1CCN(C(=O)CN(CC)S(=O)(=O)c2ccc(Cl)cc2)CC1	.	.	.	.	/	/
CC(=O)c1ccc(OCCCC(=O)NCc2ccco2)cc1	.	.	.	.	/	/
Cc1nc(N/N=C/c2ccc(O)cc2O)cc(-c2ccccc2)n1	.	.	.	.	/	/
c1ccc(CCCN2CCN(Cc3ccco3)CC2)cc1	55	.	.	.	.	.
COC(=O)COc1ccc(C(=O)CSc2nc3cc(OC)ccc3n2C)cc1	.	.	.	.	/	/
SMILES	MITF primary	FBW7 activator	GPR151 activ	TEAD-YAP inh	MITF confirm	AlphaScreen intf2	others
CC1CN(C2CCN(S(=O)(=O)c3ccc4ccccc4c3)CC2)CC(C)O1 (stereo unspecified)	52	.	.	.	.	.
O=C(Nc1cc(C(F)(F)F)ccc1Cl)c1nn2c(C(F)(F)F)cc(-c3ccccc3)nc2c1Cl	65	.	.	.	.	.
COCCNc1cc(-c2ccncc2)nc(-c2ccccn2)n1	.	.	.	.	/	/
O=C(CS(=O)(=O)c1ccccc1)Nc1nc(-c2ccc3ccccc3c2)cs1	.	.	.	.	/	/
Nc1ccc2c(c1)S(=O)(=O)c1cc(N)ccc1-2	.	.	.	.	/	/
COc1cccc(CN2CCCC(C(=O)N3CCc4ccccc4C3)C2)c1 (stereo unspecified)	60	.	.	.	.	.
COc1ccc(OC)c(-n2c(SCC(=O)Nc3cccc(C)c3)nc3c(c2=O)SCC3)c1	.	.	.	.	/	/
COc1ccc(C2C(C#N)=C(N)OC3=C2C(=O)CC(C)(C)C3)c2ccccc12 (stereo unspecified)	70	.	.	.	.	.
